Screening data deposited in PubChem BioAssay by several laboratories.
Hits are enriched below; roughly 4.8% of the tested compounds scored in any of these assays.
tim10-1 inh: tim10-1 yeast growth inhibition; S. cerevisiae tim10-1 ts strain growth, BacTiter-Glo, 24 h; inhibition, % at 20 µM; hit rate 2.2% among 330,000;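 active means inhibition of at least 40%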;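 further: mutant grown at 25 °C; 0% = DMSO wells with yeast and 100% = wells holding no yeast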
TIM10 inh: TIM10 yeast growth inhibition; S. cerevisiae TIM10 strain growth, BacTiter-Glo luminescence, 24 h; inhibition, % at 10 µM; hit rate 1.4% among 330,000;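 active means inhibition of 40% or more at the single tested concentration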;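 further: wild-type TIM10 isogenic control strain grown at permissive 25 °C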
SKKanGAS inh: inhibitors of SKKanGAS S. pyogenes growth in kanamycin (SK-promoter or general growth effect); BacTiter-Glo, 6 h; inhibition, % at 7.5 µM; hit rate 1.3% among 300,000; AID 1662;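 active means mean replicate score, as percent of positive control median, at least 50; inconclusive means mean below 50 but one replicate at or above 50; inactive means mean and every replicate below 50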;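 further: strain carries kanamycin resistance gene driven by streptokinase promoter and grows in 40 µg/ml kanamycin; loss of luminescence reflects streptokinase promoter inhibition or plain growth inhibition; 0% = median of DMSO wells and 100% = positive control at its reference dose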
PfHsp90 yeast 2: growth inhibition of yeast expressing Plasmodium Hsp90; S. cerevisiae expressing PfHsp90, BacTiter-Glo ATP, 48 h; yeast lacking PDR1 and PDR3 efflux regulators; inhibition, % at 9.4 µM; hit rate 0.32% among 310,000; AID 504621;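 active means every replicate shows inhibition above about 80%, whatever the replicate mean, limit read from the data; inconclusive means mean inhibition reaches the set limit but some replicate falls short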;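 further: 0% = DMSO neutral controls and 100% = 20 µM radicicol positive controls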
tim23-1 inh: inhibits growth of tim23-1 mutant yeast | S. cerevisiae tim23-1 growth, BacTiter-Glo luminescence, 24 h | hit rate 1.3% among 330,000 | inhibition, % at 20 µM | AID 463212;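 active means growth inhibition of the mutant yeast at or above 50%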;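 further: temperature-sensitive mutant grown at 25 °C; plate controls were DMSO-treated mutant yeast for no effect and medium wells lacking yeast for full effect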
NALP1 inh: blocks the NALP1 inflammasome reconstituted in yeast; S. cerevisiae NALP1/ASC/caspase-1 growth, X-gal OD620, 72 h; inhibition, % at 10 µM; hit rate 0.61% among 280,000; AID 2071; in the data active means inhibition mostly above about 24%, no sharp cut-off; inactive means mostly below about 32%
tim10-1 conf: tim10-1 yeast growth inhibition, confirmed; inhibition, % at 20 µM; S. cerevisiae tim10-1 ts strain growth, BacTiter-Glo, 24 h; shares compounds with tim10-1 inh; hit rate 56% among 7,400;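 active means inhibition of yeast growth at or above a set limit in either of two repeat tests at 20 µM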;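 further: tim10-1 mutant grown at permissive 25 °C to find synthetic lethal compounds; 0% = DMSO yeast wells and 100% = medium wells without yeast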
TIM10 conf: TIM10 yeast growth inhibition, confirmed; AID 463215; inhibition, % at 10 µM; S. cerevisiae tim10 strain growth, BacTiter-Glo luminescence, 24 h; hit rate 63% among 4,600; shares compounds with TIM10 inh;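 active means inhibition of yeast growth at or above a set limit in either of two replicates at 10 µM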;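 further: this counterscreen used the strain with wild-type TIM10; 0% = yeast with DMSO and 100% = medium wells lacking yeast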
tim23-1 confirm: tim23-1 yeast growth inhibition, confirmed; hit rate 83% among 4,400; shares compounds with tim23-1 inh; inhibition, % at 20 µM; S. cerevisiae tim23-1 growth, BacTiter-Glo luminescence, 24 h;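 active means inhibition above about 39% in either of two replicate wells at 20 µM, limit read from the data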;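 further: temperature-sensitive tim23-1 mutant grown at 25 °C; 0% = DMSO wells with yeast and 100% = medium wells without yeast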
Starred values were filed as active, the others as inactive; ? = inconclusive; · = no result shown.

SMILES	tim10-1 inh	TIM10 inh	SKKanGAS inh	PfHsp90 yeast 2	tim23-1 inh	NALP1 inh	tim10-1 conf	TIM10 conf	tim23-1 confirm
O=C(NCCc1ccccc1)c1ccc([N+](=O)[O-])cc1	3	7	2	·	-4	6	·	·	·
N/C(Cc1ccc(Cl)cc1Cl)=N\OC(=O)Cc1ccccc1	52*	86*	24	17	75*	34	23	88*	61*
COc1ccc(CN2c3c(Br)cccc3C(=O)CS2(=O)=O)cc1	42*	14	·	-20	72*	·	41*	·	60*
O=C(NC12CC3CC(CC(C3)C1)C2)c1ccccc1	26	8	6	7	7	1	·	·	·
O=C(NCCOC12CC3CC(CC(C3)C1)C2)c1cccc(Br)c1	42*	44*	1	-17	53*	8	33*	46*	46*
CCOC(=O)c1ccc(N2C(=O)CC(N3CCCC(C)C3)C2=O)cc1 (stereo unspecified)	66*	46*	2	·	28	105*	66*	47*	·
NNc1nc(-c2ccccc2Cl)nc2sc3c(c12)CCCC3	58*	30	5	-5	63*	35	20	·	55*
Cc1ccc(C(=O)Sc2cccccc2=O)cc1	74*	73*	37	104*	89*	6	77*	89*	-28
O=C(Nc1cccc(Br)c1)c1ccc(CN2CCc3ccccc3C2)cc1	44*	44*	11	0	63*	17	31*	38*	74*
Cc1cccc(N(CC(=O)N2CCCCCC2)S(C)(=O)=O)c1	6	0	2	11	5	2	·	·	·
CCN1C(=O)/C(=C\c2ccc3c(c2)OCO3)C(C(=O)OC)=C1C	47*	56*	-8	·	50	-8	45*	43*	62*
Cc1cc(C)c(S(=O)(=O)c2ccccc2)c(OC(=O)c2cc(F)c(F)cc2Cl)n1	48*	45*	-6	39	66*	-14	33*	13	72*
CC(NC(=O)COC(=O)CNS(=O)(=O)/C=C/c1ccccc1)c1ccccc1 (stereo unspecified)	9	-1	·	-3	10	·	·	·	·
CC(CC(=O)O)CC(=O)Nc1cccc([N+](=O)[O-])c1 (stereo unspecified)	8	0	-6	0	5	-7	·	·	·
C/C(=N\OCc1ccc(C#N)cc1)c1ccccc1	1	-14	0	1	12	20	·	·	·
C=CCNc1nc(C(=O)OCC(=O)c2ccc(F)cc2)cs1	4	1	-12	-14	3	·	·	·	·
N/C(=N\OC(=O)c1cccc2ccccc12)c1cccc([N+](=O)[O-])c1	33	6	-15	-5	22	-4	·	·	·
C=CCNC(=O)/C(C#N)=C/c1cc(Br)ccc1OC	78*	83*	-16	-10	88*	-24	84*	91*	71*
Oc1c(Br)cc(Br)cc1C=Nc1cccc2ncccc12	55*	-5	24	-5	83*	·	41*	·	86*
CC(C)(C)c1cc(NCCCn2ccnc2)n2ncc(-c3ccccc3)c2n1	51*	15	40	21	60*	0	30*	·	59*
COC(=O)c1ccc2[nH]ccc2c1	-26	0	3	3	-9	-3	·	·	·
Cc1cc(Nc2ccccc2)nc(-c2ccccc2O)n1	63*	56*	4	-58	65*	12	55*	66*	68*
CCOc1ccccc1N1CCN(C(=O)CNC(=O)c2ccccc2F)CC1	-9	1	-1	13	10	-4	·	·	·
O=C(CN1CCN(C(=O)CNC(=O)c2ccc3c(c2)OCO3)CC1)Nc1cccc(F)c1	0	7	·	10	8	·	·	·	·
C=CCNC(=S)N/N=C/c1ccccc1OCCOc1ccccc1	2	3	-2	6	7	-10	·	·	·
SMILES	tim10-1 inh	TIM10 inh	SKKanGAS inh	PfHsp90 yeast 2	tim23-1 inh	NALP1 inh	tim10-1 conf	TIM10 conf	tim23-1 confirm
O=c1c2c(-c3cccs3)csc2ncn1-c1ccc(Br)cc1	42*	17	-5	·	59*	-3	35*	·	48*
CCS(=O)(=O)n1nc(-c2ccc(Cl)cc2)nc1SCc1ccccc1	40*	9	29	·	62*	2	2	·	57*
N=c1oc2cc(O)ccc2cc1C(=O)Nc1nc2ccccc2s1	·	·	-2	7	·	10	·	·	·
COc1cccc(C#Cc2c(C=O)n(C)c3ccccc23)c1	12	25	·	10	41	·	·	·	·
CCOC(=O)C1CCN(S(=O)(=O)c2ccc(NC(=O)c3ccco3)cc2)CC1	69*	66*	4	3	65*	5	62*	55*	69*
CN1CCN(S(=O)(=O)c2ccc(SCCOc3ccccc3)nc2)CC1	48*	49*	1	·	57*	-11	52*	49*	46*
O=C(/C(=C/c1ccc(Cl)cc1)c1nc2ccccc2[nH]1)c1ccccc1	42*	51*	32	98*	51*	6	38*	35*	58*
COc1ccc(C(C#N)Nc2ccccc2)cc1 (stereo unspecified)	8	4	-15	·	-7	13	·	·	·
CC(C)Cn1c(N)c(C(=O)COC(=O)c2c(O)c(Cl)cc(Cl)c2Cl)c(=O)n(C)c1=O	42*	26	·	-21	51*	·	26	·	58*
Cc1nn(Cc2ccc(F)cc2)c2sc(C(=O)Nc3ccccc3N3CCOCC3)cc12	18	14	10	5	6	16	·	·	·
CCOC(=O)CCSc1nc(N2CCOCC2)c2c(c1C#N)CC(C)(C)OC2	25	13	3	-1	3	32	·	·	·
O=C(NC(=S)N1CCN(Cc2ccc3c(c2)OCO3)CC1)c1cccc(Br)c1	51*	56*	?	-23	54*	27	35*	18	47*
CC(=O)Nc1cc2c(cc1[N+](=O)[O-])-c1ccc(F)cc1C2	·	·	·	-24	·	·	·	·	·
COc1ccc(Cl)cc1C(=O)Nc1ccc(NC(=O)C(C)C)cc1	53*	41*	-6	2	53*	-6	45*	36*	42*
CCCCn1c(-c2cccs2)nc2nc3ccccc3nc21	51*	31	21	·	52*	-3	36*	·	66*
